Measured values published in PubChem BioAssay (EPA / NIEHS).
Results filed as inconclusive are left out. Active and inactive are the calls of the source. How the source made its calls: active means hit-call score of the fitted dose curve at least 0.9, where 1 is the maximum; inconclusive means response in the unintended direction; inactive means score below 0.9.

How the values were obtained:
[1] = TOX21_p53_BLA_p2_viability: Viability Assessment in the Tox21 HCT-116 p53 Agonism Beta-lactamase Assay, Phase 2 (AID 2283591);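 further: compound exposure lasted 16 h at 37 °C; actives lower the ATP signal meaning cytotoxicity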
In short: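 Cytotoxicity readout: CellTiter-Glo ATP luminescence, 30 min at room temperature, after the beta-lactamase read. Cells were HCT116 exposed 16 h at 37C to compounds pin-transferred at 217-fold dilution from DMSO stocks.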

[2] = target: Cellular tumor antigen p53 (Homo sapiens) (UniProt P04637); assay: TOX21_p53_BLA_p2_ratio: Tox21 HCT-116 p53 Agonism Beta-lactamase Assay, Ratio, Phase 2 (AID 2283592)
In short: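 HCT116 cells carrying a p53-responsive beta-lactamase reporter were plated, incubated 5 h at 37C, then dosed with compounds in DMSO (217-fold dilution) for 16 h. CCF4-AM substrate was added for 2 h at room temperature; the 460/530 nm emission ratio gave gain-of-signal activity relative to DMSO.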

[3] = TOX21_p53_BLA_p3_viability: Viability Assessment in the Tox21 HCT-116 p53 Agonism Beta-lactamase Assay, Phase 3 (AID 2283593);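 further: cells exposed to compound for 16 h before reading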
In short: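 Cellular ATP was quantified by CellTiter-Glo luminescence, read after 30 min at room temperature. Beforehand, HCT116 cells (4000/well) received compound 5 h post-seeding, 217-fold diluted from DMSO, then incubated 16 h at 37C.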

[4] = TOX21_p53_BLA_p4_viability: Viability Assessment in the Tox21 HCT-116 p53 Agonism Beta-lactamase Assay, Phase 4 (AID 2283597);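 further: hits lower the luminescence signal meaning cytotoxicity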
In short: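 HCT116 p53-bla cells (4000/well) rested 5 h at 37C, then received compounds in DMSO (217-fold dilution) for 16 h at 37C, 5% CO2. CellTiter-Glo was added after the CCF4-AM read, and luminescence was read after 30 min at room temperature.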

[5] = target: Cellular tumor antigen p53 (Homo sapiens) (UniProt P04637); assay: TOX21_p53_BLA_p5_ratio: Tox21 HCT-116 p53 Agonism Beta-lactamase Assay, Ratio, Phase 5 (AID 2283599)
In short: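 Beta-lactamase reporter ratio (blue 460 nm over green 530 nm, 405 nm excitation) after 2 h CCF4-AM loading, in HCT-116 cells exposed 16 h at 37 C to compounds pinned at 217-fold dilution. Increases relative to DMSO baseline scored.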

[6] = TOX21_p53_BLA_p5_viability: Viability Assessment in the Tox21 HCT-116 p53 Agonism Beta-lactamase Assay, Phase 5 (AID 2283600)
In short: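 Cells were plated at 4000/well, rested 5 h at 37C, then given compounds in DMSO (217-fold dilution) for 16 h at 37C, 5% CO2. Following the CCF4-AM beta-lactamase read, CellTiter-Glo was added and luminescence was read after 30 min at room temperature.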

[7] = target: Cellular tumor antigen p53 (Homo sapiens) (UniProt P04637); assay: TOX21_p53_BLA_p4_ratio: Tox21 HCT-116 p53 Agonism Beta-lactamase Assay, Ratio, Phase 4 (AID 2283601)
In short: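 Signal is the blue/green (460nm/530nm) ratio of cleaved versus uncleaved CCF4-AM substrate, read after 2 h substrate loading. Cells were HCT116 carrying the p53-responsive beta-lactamase reporter, dosed 16 h at 37C, 5% CO2; CellTiter-Glo measured in parallel.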

Sequence of Cellular tumor antigen p53 (Homo sapiens) (P04637 whole entry, looked up): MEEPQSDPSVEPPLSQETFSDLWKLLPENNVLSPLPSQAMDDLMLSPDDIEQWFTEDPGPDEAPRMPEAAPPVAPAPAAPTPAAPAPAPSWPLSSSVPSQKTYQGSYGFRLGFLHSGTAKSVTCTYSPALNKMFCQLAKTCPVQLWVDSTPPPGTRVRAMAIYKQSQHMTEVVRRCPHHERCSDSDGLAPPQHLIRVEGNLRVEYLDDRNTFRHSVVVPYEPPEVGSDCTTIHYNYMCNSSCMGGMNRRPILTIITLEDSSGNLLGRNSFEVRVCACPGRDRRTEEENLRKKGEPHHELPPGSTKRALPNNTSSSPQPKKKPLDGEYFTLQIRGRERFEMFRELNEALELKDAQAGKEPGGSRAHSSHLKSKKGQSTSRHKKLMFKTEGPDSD

Compound	outcome [1]	outcome [2]	outcome [3]	outcome [4]	outcome [5]	outcome [6]	outcome [7]	AC50 [4]
O=C1OC(=O)c2cc([N+](=O)[O-])ccc21	inactive	inactive	inactive	inactive	inactive			
CC1=C(O)C(=O)OC1C (stereo unspecified)	inactive	inactive	inactive	inactive	inactive	inactive		
NC(N)=NC(=O)Cc1c(Cl)cccc1Cl	inactive	inactive	inactive	inactive	inactive	inactive	inactive	
O=C(CCN1CCN2CCCC2C1)N1c2ccccc2Sc2ccc(Cl)cc21 (stereo unspecified)	inactive	inactive	inactive	inactive				
C[C@H]1C[C@H]2[C@@H]3CCC4=CC(=O)C=C[C@]4(C)[C@H]3C(=O)C[C@]2(C)[C@@]1(O)C(=O)CO	inactive	inactive	inactive	inactive	inactive			
COc1cc(C(=O)OC(COCCC(C)C)CN2CCOCC2)cc(OC)c1OC (stereo unspecified)	inactive	inactive	inactive	inactive				
C[N+]1(C)CCC(OC(=O)C(O)(c2ccccc2)C2CCCC2)C1 (stereo unspecified)	inactive	inactive	inactive	inactive	inactive	inactive	inactive	
Cc1cc(N)c2cc(NC(=O)Nc3ccc4nc(C)cc(N)c4c3)ccc2n1	inactive	inactive	inactive		inactive	inactive	inactive	29.7 µM (active)
CCCCCCCCCCCCCCCC[N+](C)(C)CCN(Cc1ccc(OC)cc1)c1ncccn1	inactive	inactive	inactive		inactive	inactive	inactive	17.3 µM (active)
O=C(O)Cc1cccc(-c2cc(CCCCCCc3ccc(O[C@H]4O[C@H](CO)[C@@H](O)[C@H](O)[C@@H]4O)c(-c4cccc(CC(=O)O)c4)c3)ccc2O[C@H]2O[C@H](CO)[C@@H](O)[C@H](O)[C@@H]2O)c1	inactive	inactive	inactive	inactive	inactive	inactive		
CC1(C)S[C@@H]2[C@H](NC(=O)C(C(=O)O)c3ccsc3)C(=O)N2[C@H]1C(=O)O (stereo partly specified)	inactive	inactive	inactive	inactive	inactive	inactive		
O=Cc1ccc([N+](=O)[O-])cc1	inactive	inactive	inactive	inactive	inactive			
CC1(C)C(=O)C(C)(C)C1=O	inactive	inactive	inactive	inactive	inactive	inactive		
CCCCCCCCCCCC(=O)OC[C@@H](O)[C@H]1OC[C@H](OCCO)[C@H]1OCCO	inactive	inactive	inactive	inactive	inactive	inactive	inactive	
S=c1nccc[nH]1	inactive	inactive	inactive	inactive	inactive	inactive	inactive	
Cc1c(C(=O)O)cccc1[N+](=O)[O-]	inactive	inactive	inactive	inactive	inactive	inactive	inactive	
